An excerpt weighted towards active compounds, which were near 2.9% of everything screened.
SMARCA2 activ = increases SMARCA2 function in MMTV reporter cells. MG213 cells, MMTV-luciferase reporter, dexamethasone, overnight. activation, % at 9.1 µM. actives 1% (n = 370,000). AID 652017; in the data active = activation above about 7.8%;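 note: 0% = vehicle wells and 100% = reference activator wells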
GAA850 FXN act = increases GAA850 frataxin promoter reporter activity. HEK293 lucGAA850 FXN promoter luciferase reporter, 24 h; percent of 10 µM SAHA response. activation, % at 6 µM. actives 0.56% (n = 360,000);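 active = activation above the average of all compounds screened plus 3 SD, cutoff fixed separately per campaign, cut at about 7.5% in these data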;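 note: 0% = DMSO wells and 100% = 10 µM SAHA wells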
FAS TE block = inhibitors of human fatty acid synthase thioesterase domain; recombinant FAS-TE, OMFH fluorogenic substrate, fluorescence endpoint; inhibition, % at 15 µM; actives 0.67% (n = 360,000); AID 602261;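 active = compounds whose normalised, plate-corrected inhibition of enzyme fluorescence in the single-dose primary screen is 50% or more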;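 note: 0% = DMSO with enzyme and 100% = substrate without enzyme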
proKLK7 act = proKLK7 (human) activation, primary screen; P49862; purified proKLK7, EDANS-DABCYL substrate fluorescence; 100% is mature enzyme control, 0% vehicle; activation, % at 7 µM; AID 652039; actives 0.9% (n = 370,000);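 active = activation above the mean of all tested compounds plus 3 SD, computed per campaign excluding outliers beyond control limits, cut at about 13% in these data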
Target sequence (P49862 whole entry, looked up): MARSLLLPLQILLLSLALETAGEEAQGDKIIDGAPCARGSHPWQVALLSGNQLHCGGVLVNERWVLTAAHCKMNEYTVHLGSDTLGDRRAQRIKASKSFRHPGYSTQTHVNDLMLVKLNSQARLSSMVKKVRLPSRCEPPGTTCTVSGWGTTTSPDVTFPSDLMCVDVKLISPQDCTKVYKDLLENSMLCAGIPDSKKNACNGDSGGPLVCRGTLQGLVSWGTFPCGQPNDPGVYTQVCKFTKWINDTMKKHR
GAA30 FXN cntr = GAA30 FXN promoter activation counter-screen; actives 66% (n = 1,900); HEK293 lucGAA30 FXN promoter luciferase, 24 h; DMSO = 0%, 5 µM ipriflavone = 100%; activation, % at 6 µM; shares compounds with GAA850 FXN act;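 active = mean activation above the mean of solvent-only control wells plus 3 SD, cut at about 22% in these data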;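 note: counterscreen of GAA850 promoter hits where activity marks nonselective or luminescence artifacts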
FXN GAA850 conf = GAA850 FXN promoter activation confirmation; HEK293 lucGAA850 FXN promoter luciferase reporter, 24 h; 100% = activation by SAHA; activation, % at 6 µM; shares compounds with GAA850 FXN act; AID 588351; actives 86% (n = 1,900);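 active = mean activation above a set limit taken from the primary screen, cut at about 8% in these data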;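 note: 0% = DMSO wells and 100% = 10 µM SAHA wells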
* = called active by the depositor; nt = no result given.

SMILES	SMARCA2 activ	GAA850 FXN act	FAS TE block	proKLK7 act	GAA30 FXN cntr	FXN GAA850 conf
CCOC(=O)c1c(CSc2ccccc2)n(C)c2cc(Br)c(O)c(CN(C)C)c12	-3	19*	-16	0	11	12*
COC(=O)[C@@]1(C)[C@H]2C(=O)N(Cc3ccccc3)C(=O)[C@H]2[C@H]2CN=C(SCc3ccc(C)cc3)N21	-2	10*	5	0	32*	12*
O=C(c1ccc(F)cc1)c1cc2ccc(O)cc2oc1=O	2	1	-2	-1	nt	nt
NC(CCc1ccccc1)c1csc(NC(=O)Nc2ccccc2Oc2ccccc2)n1 (stereo unspecified)	-5	11*	-76	0	9	16*
CCOC(=O)c1c(CSc2ccsc2)n(C)c2cc(Br)c(O)c(CN(C)C)c12	-2	7.8*	-7	0	-5	5
COCc1cc(C)nc2sc(C(=O)Nc3cccc(OC)c3)c(N)c12	6	7.7*	10	2	115*	38*
CCNc1nc(CSc2ccccc2)nc2sc(C)c(C)c12	-1	18*	29	1	15	13*
C[C@@]12C(=O)N(CC3CCCO3)CC(=O)N1[C@H]1c3ccccc3OC[C@@H]1[C@@H]2c1ccccc1 (stereo partly specified)	0	12*	-2	0	17	14*
CCC(Oc1ccccc1OC)C(=O)Nc1ccc2c(c1)n(C)c(=O)n2C (stereo unspecified)	0	3	-3	0	nt	nt
COc1ccc2oc(=O)c(-c3nnc(N)s3)cc2c1	4	5	-8	-37	nt	nt
CC(C)(C)OC(=O)NCCCCCc1nnc(SCc2ccccc2)o1	-3	-1	24	0	nt	nt
CCCS(=O)(=O)N1CCn2c(nc3ccccc32)C1	2	2	-7	0	nt	nt
CCOc1ccc(C(=O)Nc2ccc(NC(=O)c3ccco3)c(Cl)c2)cc1Br	3	12*	-8	0	9	8.4*
Cc1c(/C=N\NC(=O)c2ccc(F)cc2)cnn1C	1	3	-8	0	nt	nt
COc1ccc(/C=N\NC(=O)c2sccc2C)cc1Cn1nc(C)cc1C	6	8.1*	1	1	42*	22*
C/C(=N/NC(=O)c1ccccn1)c1ccc(O)cc1	4	4	-4	0	nt	nt
COc1ccccc1CN(Cc1cc2c(C)ccc(C)c2[nH]c1=O)Cc1nnnn1Cc1ccco1	-3	8.8*	18	-1	-3	11*
CCN(CC(O)CON=C1c2ccccc2-c2ccccc21)S(=O)(=O)c1ccc(C)cc1 (stereo unspecified)	-4	7.6*	32	-3	8	15*
Cc1c(CCOC(=O)C23CC4CC(CC(C)(C4)C2)C3)sc[n+]1CC(=O)c1ccccc1	3	8.3*	24	0	31*	20*
O=[N+]([O-])c1ccc(Sc2ccncn2)c([N+](=O)[O-])c1	1	71*	8	0	-20	97*
CCCn1c(CCNc2nc(-c3ccc(Cl)c([N+](=O)[O-])c3)cs2)nc2cc(Cl)c(Cl)cc21	2	1	21	0	nt	nt
CC(C)CN(C(=O)C(c1ccccc1)c1ccccc1)c1c(N)n(CC(C)C)c(=O)[nH]c1=O	-3	7.9*	-3	0	13	5
O=C1CC(C(=O)Nc2ccccc2)N=C(N2CCCCC2)N1 (stereo unspecified)	-3	0	-7	0	nt	nt
COC(=O)[C@]12C(=O)C(C)=C(O)[C@@]1(C)C(C)=CC1[C@@]34CC[C@@H](OC(C)=O)C(C)(C)C3C(C[C@]12C)OC4=O (stereo partly specified)	2	8.8*	-10	0	4	3
O=C(Nc1ccc(Oc2ccsc2C(=O)O)cc1)c1ccccc1	-1	0	-4	0	nt	nt
SMILES	SMARCA2 activ	GAA850 FXN act	FAS TE block	proKLK7 act	GAA30 FXN cntr	FXN GAA850 conf
Oc1ccc(-c2csc(Nc3ncccn3)n2)cc1O	0	16*	-8	0	108*	45*
CN(CC(=O)O)c1ccc(S(=O)(=O)N2CCOCC2)cc1[N+](=O)[O-]	-3	2	-7	0	nt	nt
O=C(N/N=C/c1ccc(O)c([N+](=O)[O-])c1)C1CC1(c1ccccc1)c1ccccc1 (stereo unspecified)	-2	10*	8	1	32*	19*
Oc1ccc(-c2csc(-c3cccnc3)n2)cc1O	0	14*	-5	0	62*	31*
O=C(N/N=C/c1ccncc1)C1CC1(c1ccccc1)c1ccccc1 (stereo unspecified)	-5	0	3	1	nt	nt
O=C(Cn1c(=O)oc2cc(S(=O)(=O)N3CCCCCC3)ccc21)NC1CCCCCCC1	-2	16*	-4	0	19	16*
CN(C)C(=O)c1ccc(NC(=O)c2cc(-n3cnnc3)ccc2Cl)cc1	-1	1	-6	-1	nt	nt
CCCC1OC23CCCCC2C(C#N)(C(=N)O3)C1(C#N)C#N (stereo unspecified)	-1	2	-10	2	nt	nt
COc1ccc(/C=N/NC(=O)C(C)n2nnc3ccccc32)cc1OC (stereo unspecified)	2	8.5*	-2	-1	20	11*
COc1ccc(/C=C2\SC(N3CCCCC3)=NC2=O)cc1OC	2	9.5*	-2	1	29*	21*
COCCNS(=O)(=O)c1ccc2c(c1)Cc1cc(S(=O)(=O)NCCOC)ccc1-2	-1	1	-4	0	nt	nt
Cc1ccc(N2C(=O)c3cccc4c([N+](=O)[O-])ccc(c34)C2=O)c2cccnc12	-3	-4	-67	0	nt	nt
O=C(NCCCN1CCOCC1)c1onc(CSc2ccncc2)c1C(=O)NCCCN1CCOCC1	0	0	-16	0	nt	nt
CCN(c1cccc(C)c1)S(=O)(=O)c1ccc2c3c(cccc13)C(=O)N2	-3	2	15	-1	nt	nt
CC1=CC(=O)N(c2cccc3c(N4C(=O)C=C(C)C4=O)cccc23)C1=O	0	9.2*	5	-1	15	26*
CC(C)c1ccc2c(c1)C1(NN=C(c3ccccc3)S1)C(=O)N2 (stereo unspecified)	1	7.9*	12	0	-78	-22
Cc1cc(CN2CCN(c3ncc(Cc4ccccc4)cn3)CC2)cc(C)c1O	-6	nt	nt	0	nt	nt
Cc1cc(C)cc(NC(=O)c2ccc([N+](=O)[O-])o2)c1	4	0	4	0	nt	nt
CCCn1c(SCc2ccc(Cl)cc2)nc2c1c(=O)[nH]c(=O)n2C	0	9.3*	0	1	10	15*
CC(C)(C)c1ccc(-c2noc(CCC(N)=O)n2)cc1	-12	-17	-3	0	nt	nt
CCOc1cccc(-c2c(C(=O)N/N=C/c3c(F)cccc3Cl)nnn2-c2nonc2N)c1	-4	1	7	0	nt	nt
COc1ccc(CCN2C(=O)c3[nH]nc(-c4ccccc4O)c3C2c2ccccc2)cc1OC (stereo unspecified)	-3	13*	-102	0	7	8.9*
Cc1ccc(C(C)(C)C)cc1S(=O)(=O)N1CCC(C(=O)N2CCN(c3ccc(O)cc3)CC2)CC1	-4	1	32	1	nt	nt

Screening results (PubChem)
